G9a block – blocks human histone lysine methyltransferase G9a. Q96KQ7. G9a H3K9 monomethylation, AlphaScreen, 2 h. Potency, µM (titrated, usually from 102 µM), inactives show at the highest dose activity, negative = inhibition, most hits filed as inhibitors. 350,000 compounds, 8.8% hits. AID 504332; further: on the % scale 0 is the no-effect control and ±100 the full control effect; nearly all actives have a fitted effect of over 75% in size
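Readings reflect AlphaScreen signal from monomethyl-H3K9 antibody detection. HMT at 20 nM; substrate b-H3K9 500 nM; cofactor SAM 20 uM; 2 h RT reaction; compounds tested as titrations in qHTS with 15 min preincubation.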
JMJD2A Tudor – JMJD2A Tudor domain (human) inhibition; 390,000 compounds, 4.4% hits; AID 504339; Potency, µM (top dose mostly 114 µM), for the others: top-dose activity change, negative = inhibition, actives largely listed as inhibitors; AlphaScreen JMJD2A-Tudor / H3K4me3 peptide binding; further: on the % scale 0 is the no-effect control and ±100 the full control effect; nearly all actives have a fitted effect of over 50% in size
BAZ2B block – BAZ2B (human) inhibition; AlphaScreen BAZ2B-H3K14Ac peptide displacement; Potency, µM (titrated, usually from 114 µM), inactives show at the highest dose activity change, negative = inhibition, usual class: inhibitors; 360,000 compounds, 4.4% hits; AID 504333; further: on the % scale 0 is the no-effect control and ±100 the full control effect; nearly all actives have a fitted effect of over 60% in size
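Multi-concentration screen (max 110 uM) measuring displacement of acetylated histone H3 peptide from BAZ2B by AlphaScreen, using 50 nM protein, 50 nM peptide and 10 ug/mL streptavidin donor plus Ni-chelate acceptor beads.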
L3MBTL1 inh – blocks human L3MBTL1; AlphaScreen L3MBTL1–H3K9me1 peptide binding; AID 485360; Potency, µM (top dose mostly 57.1 µM), inactives show top-dose activity, negative = inhibition, hits mostly inhibitors; 230,000 compounds, 0.66% hits; further: on the % scale 0 is the no-effect control and ±100 the full control effect; nearly all actives have a fitted effect of over 60% in size
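AlphaScreen assay: L3MBTL1 (50 nM final) was preincubated 30 min at room temperature with biotinylated H3(1-15)K9me1 peptide (75 nM final), then 30 min with library compounds; streptavidin donor and nickel chelate acceptor beads (10 ug/mL final) added, 30 min dark.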
Sfp PPTase inh – blocks B. subtilis Sfp PPTase activity; Q9F4F7; Biochemical Sfp PPTase activity, qHTS; Potency, µM, for inactives: largest response in the series, negative = inhibition, most hits filed as inhibitors; 310,000 compounds, 3.5% hits;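 further: the enzyme is Sfp with the accession as filed and its product quenches rhodamine fluorescence; 0% = enzyme reaction without inhibitor and -100% = no enzyme wells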
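Buffer: 50 mM Hepes-Na pH 7.6, 10 mM MgCl2, 0.01% Nonidet P-40, 0.01% BSA. Enzyme 15 nM, pre-exposed to compound 15 min; substrates then added and fluorescence change tracked over 30 min.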
HP1b binding inh – inhibitors of HP1-beta chromodomain binding to methylated histone tails; AlphaScreen HP1-beta / biotin-H3K9me3 peptide binding; P83916; Potency, µM (titrated, usually from 114 µM), without a hit: at the top dose activity change, negative = inhibition, actives largely listed as inhibitors; 390,000 compounds, 0.56% hits; AID 540317; further: nearly all actives have a fitted effect of over 70% in size
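HP1-beta protein (50 nM final) preincubated 30 min at room temperature with biotinylated H3(1-18)K9me3 peptide (50 nM) in PBS pH 7.4, 0.01% Tween-20, then compound added for 30 min. AlphaScreen streptavidin donor/nickel chelate acceptor beads (10 ug/mL final), 30 min dark, luminescence read.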
Starred values were filed as active, the others as inactive; ? = inconclusive; . = no result shown; ! = a repeat was not active; [ ] = dose if it differs, or a comment. The list is not random: actives were taken first. Their share in the collection is about 12%. The call rests on the fitted dose curve; in most records, active means well fitted curve in the direction sought with a large enough effect; inconclusive means small, poorly fitted or top-dose-only effect, or another doubt; inactive means no such curve, though single readings can be large; an effect the other way counts as inactive or inconclusive. Potency means the concentration at half of the fitted maximal effect.

SMILES	G9a block	JMJD2A Tudor	BAZ2B block	L3MBTL1 inh	Sfp PPTase inh	HP1b binding inh
CCOC(=O)c1ccc(NC(c2ccc(N(C)C)cc2)P(=O)(OC(C)C)OC(C)C)cc1 (stereo unspecified)	35µM*	50µM*	32µM*	?	-6%	?
C[N+]1(C)[C@@H]2CC[C@H]1CC(OC(=O)[C@@H](CO)c1ccccc1)C2 (stereo partly specified)	7.9µM*!	?	-16%	.	40µM*!	-9%
C[N+]1(C)CCc2cc3c(cc2[C@H]1[C@@H]1OC(=O)c2c1ccc1c2OCO1)OCO3	22µM*!	25µM*!	?	4%	16%	50%
CN1c2cc(O)c(N=NC(N)=O)cc2CC1S(=O)(=O)O (stereo unspecified)	?	.	.	.	-26%	.
O=C(O)CCCc1ccc(N(CCCl)CCCl)cc1	-1%[59 µM]	-31%	56µM*	1%	-9%	22%
CCCN1CCc2cccc3c2C1Cc1ccc(O)c(O)c1-3 (stereo unspecified)	1µM*	.	.	.	56µM*	.
CCCCCNc1c(C(=O)OCC)c(=O)[nH]c2ccccc12	2%[59 µM]	56µM*	9%	5%	-14%	-14%
CCN1C[C@@]2(COC)CC[C@H](O)[C@@]34[C@@H]2C[C@@H]([C@@H]13)[C@]1(O)C[C@@H](OC)C2C[C@H]4[C@H]1[C@H]2OC(C)=O	26%[21.5 µM]	.	.	.	13%	.
CS(=O)(=O)N1CCC2(CC1)CN(Cc1ccncc1)C2	4%[12.7 µM]	.	.	.	-2%	.
CN1C(=O)C(=Cc2ccc(Sc3ccccc3)o2)C(=O)N(C)C1=O	8.9µM*	-4%	-29%	-1%	6%	27%
Cc1ccc(/C=C2\C(=O)NC(=O)N(CCc3ccc(F)cc3)C2=O)o1	3.2µM*	-24%	-8%	?	40µM*	27%
NC1CCCCC1N=Cc1c(O)n(Cc2ccc(F)cc2)c(=O)[nH]c1=O (stereo unspecified)	0.89µM*	-17%	?	-6%	-5%	17%
O=[N+]([O-])C(Br)(CO)CO	1.8µM*	.	.	.	8.9µM*	.
CCOC(=O)c1ccccc1NC(=O)c1c(O)[nH]c(=S)[nH]c1=O	.	2%	.	.	.	50%
COc1ccc(OC)c([C@H](O)[C@H](C)N)c1	19%[21.5 µM]	.	.	.	29%	.
c1ccc(CCCN2CCN(CCOC(c3ccccc3)c3ccccc3)CC2)cc1	10µM*	56µM*	.	.	-17%	4%
COC(=O)COc1ccc(C[C@@H](C)NC[C@H](O)c2cccc(Cl)c2)cc1	.	.	.	.	-6%	.
O=C(Oc1ccccc1)N1CCC2(CC1)CN(C(c1ccccc1)c1ccccc1)C2	0%[12.7 µM]	.	.	.	-17%	.
O=C(N/N=C/c1c(O)n(C2CC2)c(=S)[nH]c1=O)c1ccccc1O	25%[59 µM]	40µM*	45µM*	-16%	17%	17%
O=C(Nc1ccccc1)N(Cc1ccc2c(c1)OCO2)C1CCN(Cc2ccccc2)CC1	-35%[59 µM]	-30%	?	.	.	27%
CCCc1[nH]nc2c1C1(C(=O)N(CC(N)=O)c3ccccc31)C(C(=O)OC)=C(N)O2 (stereo unspecified)	-14%	20%	-23%	1%	1%	54%
COc1cccc(CN2CCc3nc(N4CCN(c5ncccn5)CC4)ncc3C2)c1	-1%[12.7 µM]	63µM*	40µM*	.	.	-7%
COCCN1C(=O)/C(=C/c2c(OC)cc(OC)cc2OC)C(=O)N(c2ccccc2)C1=O	22%[59 µM]	-2%[11.4 µM]	0%	.	21%	8%
CN1C(=O)N(C)C(=O)C2(Cc3cc([N+](=O)[O-])ccc3N3CCN(C(=O)c4ccccc4)CC32)C1=O (stereo unspecified)	11%	-14%	-5%	.	8%	-4%

Screening results: PubChem BioAssay, National Center for Advancing Translational Sciences (NCATS)
